# Results taken from the supplement of paper PMC6089552.
# The campaign covered roughly 3,200 compounds. About 300 (9.4%) showed activity. This is one part of a sample in which actives are shown more often than they occur. Unmarked numbers belong to inactive results.
# Test system: A673/TR/shEF
# Test: cell viability (LOESS-normalised, relative to median of negative controls) (log2 ratio); higher = more viable cells (less compound effect), active = hit call of the paper (over 3 MAD below the median)
# Settings: treatment time: 72 h
# Summary of the method: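 A673/TR/shEF Ewing sarcoma cells (1,500 per well, 384-well plates) were grown with or without doxycycline to induce EWS-FLI1 shRNA knockdown, starting 24 h before compounds. Library compounds at two or more concentrations, with DMSO controls, were added for three days. Cell viability was read by CellTiter-Glo luminescence on an Envision reader, then LOESS-corrected per plate, divided by the median of negative controls and log2-transformed. Hits were wells at least three median absolute deviations from the median of all screened wells.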
# [1] = 0.25 µM, library screen: screen1, EWS-FLI1 expression: high (no doxycycline)
# [2] = 0.25 µM, library screen: screen1, EWS-FLI1 expression: low (doxycycline-induced shRNA knockdown)
# [3] = 2.5 µM, library screen: screen1, EWS-FLI1 expression: high (no doxycycline)
# [4] = 2.5 µM, library screen: screen1, EWS-FLI1 expression: low (doxycycline-induced shRNA knockdown)
smiles,measurement,setting,value
CC(C)N1C(=O)/C(=C\c2ccco2)SC1=S,cell viability (log2),[1],0.136
same,cell viability (log2),[2],0.0809
same,cell viability (log2),[3],0.114
same,cell viability (log2),[4],0.139
O=C(O[C@@H]1Cc2c(O)cc(O)cc2O[C@@H]1c1cc2cc([C@H]3Oc4cc(O)cc(O)c4C[C@H]3O)cc(=O)c(O)c2c(O)c1O)c1cc(O)c(O)c(O)c1,cell viability (log2),[1],0.115
same,cell viability (log2),[2],0.032
same,cell viability (log2),[3],0.00601
same,cell viability (log2),[4],-0.0597
COC(=O)c1cc(=O)c(O)c2c(O)c(O)ccc2c1,cell viability (log2),[1],0.103
same,cell viability (log2),[2],0.0315
same,cell viability (log2),[3],0.145
same,cell viability (log2),[4],0.0325
COc1cc2cccc(OC)c(=O)c2c(OC)c1OC,cell viability (log2),[1],0.0955
same,cell viability (log2),[2],0.0427
same,cell viability (log2),[3],0.109
same,cell viability (log2),[4],0.0214
COC(=O)c1cc(OC)c(=O)c2c(OC)c(OC)ccc2c1,cell viability (log2),[1],-0.0869 (active)
same,cell viability (log2),[2],0.0503
same,cell viability (log2),[3],0.0906
same,cell viability (log2),[4],-0.0346
COc1ccccc1NC(=O)C1=C(C)NC(=O)NC1c1cccc(Cl)c1 (stereo unspecified),cell viability (log2),[1],0.0986
same,cell viability (log2),[2],0.0367
same,cell viability (log2),[3],0.0178
same,cell viability (log2),[4],0.0125
CC(C)CCCCCOC(=O)COc1ccc(Cl)cc1Cl,cell viability (log2),[1],0.0385
same,cell viability (log2),[2],0.102
same,cell viability (log2),[3],0.111
same,cell viability (log2),[4],-0.0211
CC1(C)C2CC(=O)[C@]3(C)C(CC[C@@]4(C)[C@H](C(=O)O)OC(=O)C5OC543)[C@@]2(C)[C@@H](O)C[C@H]1O (stereo partly specified),cell viability (log2),[1],0.0536
same,cell viability (log2),[2],0.0574
same,cell viability (log2),[3],0.0836
same,cell viability (log2),[4],0.107
Cc1cc(N2CCN(c3ncccn3)CC2)n2c(nc3ccccc32)c1C#N,cell viability (log2),[1],0.119
same,cell viability (log2),[2],0.0784
same,cell viability (log2),[3],0.108
same,cell viability (log2),[4],0.0845
CC1(COc2ccc3c(c2)ncn3-c2ccc3cccc(N4CCC(N)CC4)c3n2)COC1,cell viability (log2),"0.103 µM, library screen: screen3, EWS-FLI1 expression: high (no doxycycline)",-0.0477
same,cell viability (log2),"0.103 µM, library screen: screen3, EWS-FLI1 expression: low (doxycycline-induced shRNA knockdown)",-0.0112
same,cell viability (log2),"0.308 µM, library screen: screen3, EWS-FLI1 expression: high (no doxycycline)",0.0251
same,cell viability (log2),"0.308 µM, library screen: screen3, EWS-FLI1 expression: low (doxycycline-induced shRNA knockdown)",0.0104
same,cell viability (log2),"0.926 µM, library screen: screen3, EWS-FLI1 expression: high (no doxycycline)",0.0241
same,cell viability (log2),"0.926 µM, library screen: screen3, EWS-FLI1 expression: low (doxycycline-induced shRNA knockdown)",0.0302
same,cell viability (log2),"2.8 µM, library screen: screen3, EWS-FLI1 expression: high (no doxycycline)",0.0311
same,cell viability (log2),"2.8 µM, library screen: screen3, EWS-FLI1 expression: low (doxycycline-induced shRNA knockdown)",0.0382
same,cell viability (log2),"8.3 µM, library screen: screen3, EWS-FLI1 expression: high (no doxycycline)",-0.22 (active)
same,cell viability (log2),"8.3 µM, library screen: screen3, EWS-FLI1 expression: low (doxycycline-induced shRNA knockdown)",-0.0084
same,cell viability (log2),"25 µM, library screen: screen3, EWS-FLI1 expression: high (no doxycycline)",-1.66 (active)
same,cell viability (log2),"25 µM, library screen: screen3, EWS-FLI1 expression: low (doxycycline-induced shRNA knockdown)",-0.632 (active)
COc1ccc(OC)c(CN2CCN(Cc3ccccc3F)CC2)c1,cell viability (log2),[1],0.0715
same,cell viability (log2),[2],0.0693
same,cell viability (log2),[3],0.123
same,cell viability (log2),[4],0.0288
C=C1C2CCC3(C)C(c4ccoc4)OC(=O)CC13OC1CC(=O)C(C)(C)C(CC(=O)OC)C12C (stereo unspecified),cell viability (log2),[1],0.0862
same,cell viability (log2),[2],0.067
same,cell viability (log2),[3],0.0511
same,cell viability (log2),[4],0.0888
